Reference: PubChem BioAssay (NCATS)
Records with an inconclusive call do not appear. A number with no mark means an inactive call. The source made the active and inactive calls. Calls come from the whole dose curve; as a rule, active = well fitted inhibition curve with a large enough effect; inconclusive = small, poorly fitted or top-dose-only effect; inactive = flat fitted curve, though single readings scatter.

What follows are compounds tested against Aldehyde dehydrogenase, mitochondrial (Homo sapiens) (UniProt P05091) (assay: qHTS for Inhibitors of the Aldehyde Dehydrogenase Family (ALDH2) Primary screen (AID 2061308;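 note: plate controls were vehicle for no effect and reference inhibitor for full effect; nearly all actives have a fitted effect of over 55% in size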)). Details: ALDH2 enzyme inhibition qHTS, 1536-well; series mostly up to 56 µM; activity change, negative = inhibition: at the top concentration.

Row | Structure (SMILES) | activity change, negative = inhibition [%] | Potency
1 | CCCCc1ccc(-c2ccc(=O)n(CC(=O)NCCc3ccccc3)n2)cc1 | 10.3 | –
2 | Cc1ccc(S(=O)(=O)Nc2ccc(Cl)cc2C(=O)Nc2nc(-c3ccccc3)cs2)cc1 | – | inactive
3 | CC(=O)Nc1sc2c(c1-c1nc3ccccc3s1)CCCN(C(C)C)C2 | -1.23 | –
4 | Fc1cc(Nc2nc(-c3ccncc3)nc3ccccc23)ccc1-c1cn[nH]c1 | 1.99 | –
5 | NC(=O)C1CCN(c2nnc(-c3ccc(Br)cc3)s2)CC1 | -16 | –
6 | C=C[C@H]1CN2CC[C@H]1C[C@@H]2C(O)c1ccnc2ccc(OC)cc12 (stereo not given in full) | 4.04 | –
7 | Cc1ccc(NS(=O)(=O)c2ccc3c(c2)CCC(=O)N3)cc1Cl | 8.79 | –
8 | O=C(CNC(=O)C1CCCCC1)OC(C(=O)c1ccccc1)c1ccccc1 (stereo not given) | 18.2 | –
9 | CC1(C)CC(=O)C2=C(C1)NC(Nc1nc3ccccc3o1)=NC21CCCC1 | -15.1 | –
10 | O=C1CCCC2=C1C(c1ncccc1C(F)(F)F)N=C(Nc1nc3ccccc3o1)N2 (stereo not given) | 8.43 | –
11 | C=C1C(=O)O[C@@H]2[C@H]1CC[C@H](C)[C@]1(CCC(=O)O1)C2(C)O (stereo not given in full) | -3.1 | –
12 | Oc1c(C(Nc2ccccn2)c2ccccc2)cc(Cl)c2cccnc12 (stereo not given) | – | inactive
13 | Cc1ccc(NS(=O)(=O)c2cc3c(cc2Cl)CCC(=O)N3)cc1C | – | inactive
14 | COc1cccc(N2C(=O)c3ccccc3C2=O)n1 | -26.8 | –
15 | O=[S+]([O-])(c1cc2ccccc2o1)N1CCN([S+](=O)([O-])c2c(F)cccc2F)CC1 | 14.2 | –
16 | CCNc1ncnc2ccc(-c3ccc4c(c3)OCO4)cc12 | 12.7 | –
17 | CC[C@H](C)[C@H](NC(=O)[C@H]([C@@H](C)CC)N(C)C(C)=O)C(=O)N[C@H](C(=O)N[C@@H](CC(C)C)C(=O)[C@@]1(C)CO1)[C@@H](C)O | 9.04 | –
18 | NC(=O)C1CCN(c2nc(-c3ccc(N)cc3)cs2)CC1 | 5.28 | –
19 | Cn1nnnc1Sc1ncnc2scc(-c3cccc4c3sc3ccccc34)c12 | 8.03 | –
20 | Cn1ncc(Cl)c1C1N=C(Nc2nc3ccccc3o2)NC2=C1C(=O)CCC2 (stereo not given) | 0.0279 | –

Row | Structure (SMILES) | activity change, negative = inhibition [%] | Potency
21 | COc1ccc(OC)c(C(=O)Nc2nc(-c3ccccc3)cs2)c1 | 5.94 | –
22 | CCCn1c(-c2ccc(F)cc2)nc2c(NCCN3CCCC3)nc(C)nc21 | 7.61 | –
23 | CN(C(=O)c1cn2c(-c3ccc(C(F)(F)F)cc3)cnc2cn1)c1ccc(C#N)cc1 | -7.49 | –
24 | O=C1CCc2cc(S(=O)(=O)Nc3ccc4ccccc4c3)ccc2N1 | -3.1 | –
25 | CCn1cnc2c(Nc3ccc(CCC(=O)N=C(N)N)cc3)nc(C#N)nc21 | 6.13 | –
26 | FC(F)(F)c1cc(-c2ccc(CNc3nc(-c4ccccc4C(F)(F)F)nc4ccccc34)cc2)ccc1Cl | 8.83 | –
27 | CCCN(Cc1cccs1)c1ncnc2ccc(-c3ccc4c(c3)OCO4)cc12 | -8.96 | –
28 | CCCn1c(-c2ccc(F)cc2)nc2c(N3CCN(C)CC3)nc(C)nc21 | 6.96 | –
29 | CC(C)(NC(=O)Nc1ccccc1Cl)C(=O)N1CCC(C(=O)O)CC1 | 18.2 | –
30 | O=C(CSc1nc2ccc(S(=O)(=O)N3CCOCC3)cc2[nH]1)N1CCOCC1 | – | inactive
31 | O=C1CCCC2=C1C1(CCCC1)N=C(Nc1nc3ccccc3n1Cc1ccccc1)N2 | -1.92 | –
32 | O=C(CCc1ccccc1Br)NCCc1nc2ccccc2[nH]1 | 12.3 | –
33 | O=C(Nc1ccc(F)c(C(F)(F)F)c1)Nc1cccc(-c2ccncc2)n1 | -10.1 | –
34 | O=S1(=O)N=C(OCc2ccccc2)c2ccccc21 | 6.21 | –
35 | O=C(Nc1cc(C(F)(F)F)ccc1Cl)C(O)Cc1ccccc1 (stereo not given) | 13.7 | –
36 | CCOC(=O)c1ccc(-n2cnc3cc(C(=O)N4CCCCC4)ccc32)cc1 | 58.3 | –
37 | O=c1ccc2ccc(OCCCCN3CCN(c4cccc5sccc45)CC3)cc2[nH]1 | 3.31 | –
38 | COCCNc1nc(C)nc2c1nc(-c1ccccc1)n2CCN1CCCCC1 | 9.51 | –
39 | CC(=O)Nc1sc2cnccc2c1-c1nc2ccccc2s1 | -2.16 | –
40 | CCN(CC)c1ccc(NC(=O)CN(C)Cc2c(O)ccc3ccccc23)cc1 | -1.54 | –
